According to PubChem BioAssay (NCI):
This is part of a sample that, as a whole, favours compounds with a hit. Of some 83,000 tested, about 20% had one in any assay.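 Each cell line was grown in a 96-well plate and treated with one concentration of compound for 48 hours. Values below 10 were considered active.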 A number with no mark means an inactive call. The source made the active and inactive calls.

Tests used:
Experiment in all cases: NCI-60 one-dose screen, 48 h (100 = growth as untreated, 0 = no growth, -100 = all killed)
Conditions in all cases: 10 µM unless noted
SK-MEL-2 melanoma = system: SK-MEL-2 melanoma
EKVX NSCLC = system: EKVX NSCLC
SN12C renal = system: SN12C renal
UO-31 renal = system: UO-31 renal
TK-10 renal = system: TK-10 renal
ACHN renal = system: ACHN renal
CAKI-1 renal = system: CAKI-1 renal
A498 renal = system: A498 renal
CCRF-CEM leukemia = system: CCRF-CEM leukemia
MOLT-4 leukemia = system: MOLT-4 leukemia
SR leukemia = system: SR leukemia
RPMI-8226 leukemia = system: RPMI-8226 leukemia
OVCAR-8 ovarian = system: OVCAR-8 ovarian
OVCAR-5 ovarian = system: OVCAR-5 ovarian
SK-OV-3 ovarian = system: SK-OV-3 ovarian
IGROV1 ovarian = system: IGROV1 ovarian
OVCAR-3 ovarian = system: OVCAR-3 ovarian
HS 578T breast = system: HS 578T breast
NCI/ADR-RES ovarian = system: NCI/ADR-RES ovarian
OVCAR-4 ovarian = system: OVCAR-4 ovarian

Row | SMILES | growth (SK-MEL-2 melanoma) | growth (EKVX NSCLC) | growth (SN12C renal) | growth (UO-31 renal) | growth (TK-10 renal) | growth (ACHN renal) | growth (CAKI-1 renal) | growth (A498 renal) | growth (CCRF-CEM leukemia) | growth (MOLT-4 leukemia) | growth (SR leukemia) | growth (RPMI-8226 leukemia) | growth (OVCAR-8 ovarian) | growth (OVCAR-5 ovarian) | growth (SK-OV-3 ovarian) | growth (IGROV1 ovarian) | growth (OVCAR-3 ovarian) | growth (HS 578T breast) | growth (NCI/ADR-RES ovarian) | growth (OVCAR-4 ovarian)
1 | CCO/C=N/C1=C(C#N)C(c2ccc(Cl)cc2)c2c(c3ccccc3n(C)c2=O)O1 (stereo not drawn) | 85.4% | 74% | 74.6% | 56.2% | 115% | 75.7% | -0.281% (active) | 47.9% | 66.9% | 75.2% | 22.7% | 88.1% | 86.3% | 85.1% | 81.8% | 59.1% | 64.3% | 65.5% | 57.3% | 
2 | CCO/C=N/C1=C(C#N)C(c2ccc(Cl)cc2)c2c(c3ccc(C)cc3[nH]c2=O)O1 (stereo not drawn) | 101% | 69.5% | 85.5% | 49.6% | 116% | 78.5% | 49.7% | 66.1% | 87.3% | 95.6% | 86.7% | 30.2% | 89.7% | 83.1% | 85.7% | 68.4% | 103% | 48.8% | 96.1% | 
3 | CC12CCC3C4(C)COC(c5ccco5)OC4CCC3(C)C1CC(C1=CCOC1=O)O2 (stereo not drawn) | 131% | 91.6% | 96.4% | 81.5% | 105% | 102% | 92.4% | 103% | 101% | 97.5% | 95.7% |  | 108% | 99.8% | 121% | 93.8% | 105% | 107% |  | 
4 | Cc1ccc(S(=O)(=O)NCCNc2cc(-c3cn(C(C)(C)C)nc3-c3cccc(O)c3)ccn2)cc1 | 84.3% | 64.6% | 66.5% | 58% | 103% | 78.9% | 77% | 80.8% | 60.7% | 48.4% | 51.7% |  | 79% | 80% | 91.4% | 75.2% | 81.7% | 76.6% | 67% | 67.3%
5 | CC1=NC2=CC=CC3=NC(C(Cl)(Cl)Cl)=NC(=N1)N23 | 86.6% | 76.1% | 86.7% | 63% | 112% | 61% | 61.3% | 81.9% | 70.1% | 4.18% (active) |  | 50.3% | 84.9% | 112% | 87.3% |  | 34.8% | 62.6% | 81.6% | 73%
6 | COc1ccc(Nc2nn3c(-c4ccccc4)cc(-c4ccccc4)nc3c2C(N)=O)c(OC)c1 | 70.1% | 67.7% | 46.4% | 86.9% | 29.7% | 67% | 77.4% | 70.5% | 73.2% | 72.3% |  | 71.8% | 27.8% | 63.6% | 63.7% | 91.6% | 46.2% | 56.8% | 30.4% | -8.96% (active)
7 | O=C(c1c[nH]c(=O)c(-c2ccccc2)c1)c1ccccc1O | 93.1% | 94.7% | 85.2% | 68.6% | 94.8% | 82.8% | 85% | 76.8% | 99.5% | 96.1% |  | 95.2% | 85.6% | 88.5% | 83.6% | 82.7% | 98.4% | 80% | 82.4% | 95.8%
8 | COc1ccc(-c2nc3sccn3c2/C=C/C(=O)c2cc(F)cc(F)c2)cc1 | 74.7% | 88% | 92.1% | 60.5% | 164% | 65.4% | 57.1% | 57.6% | 19.4% | 5.45% (active) |  | 6.15% (active) | 80.7% | 102% | 75.3% |  | 54.7% | 75.1% | 78% | 66.2%
9 | CN(CCCCN(C[C@H]1Cc2ncccc2CN1)[C@H]1CCCc2cccnc21)C1CCC(F)(F)CC1 | 94.6% | 87.4% | 86.1% | 67.6% | 82.4% | 102% | 73.9% | 99.4% | 88.3% | 91.4% |  | 92.5% | 85.6% | 79% | 90.6% | 111% | 98.4% | 105% | 85.8% | 108%
10 | C1=Cc2ccccc2N(c2nnc(-c3ccccc3)o2)c2ccccc21 | 108% | 94.3% | 96.2% | 83.9% | 114% | 95.1% | 83.3% | 80% | 73.9% | 83.5% | 32.3% |  | 95.4% | 98.2% | 114% | 92.9% | 107% | 102% | 92.2% | 92.1%
11 | Cc1ccc(C(=O)NCCCNc2nccc(-n3ccc4cccnc43)n2)cc1 | 105% | 86.1% | 95.1% | 85.9% | 67.7% | 83.2% | 96.6% | 81.7% | 107% | 94.1% | 92.7% |  | 100% | 89.8% | 106% | 88.6% | 105% | 101% | 92.3% | 
12 | CC12CCC3C4(C)COC(c5ccccc5Cl)OC4CCC3(C)C1CC(C1=CCOC1=O)O2 (stereo not drawn) | 77.4% | 63.7% | 70.2% | 53.9% | 94.9% | 58.8% | 56.1% | 50.8% | 66.8% | 34.5% | 28% |  |  | 91.3% | 94.5% | 82.9% | 64.4% | 76.1% | 63.2% | 31.2%
13 | COc1ccc(Nc2nn3c(C)cc(C)nc3c2C(=O)Nc2ccc(C)cc2)c(OC)c1 | 92.7% | 103% | 98.4% | 82% | 107% | 101% | 95.7% | 117% | 106% | 107% |  | 102% | 100% | 82.9% | 87.7% | 97.1% | 105% | 105% | 105% | 102%
14 | N/C(=N\S(=O)(=O)c1ccccc1)Nc1nc2ccccc2s1 | 93.1% | 86.9% | 86.1% | 74.2% | 108% | 94.7% | 89.3% | 118% | 109% | 99.4% |  | 88.6% | 87.6% | 96.9% | 85.4% | 90.8% | 107% | 98.2% | 91.8% | 100%
15 | Cn1c(=O)c2[nH]c(C3CC=CCC3)nc2n(C)c1=O (stereo not drawn) | 97.6% | 113% | 99.4% | 72.3% | 112% | 101% | 118% | 105% | 104% | 123% |  | 101% | 106% | 94.7% | 99.1% | 111% | 105% | 97.7% | 112% | 111%
16 | c1cc(C2=N[C@@H]3c4ccccc4C[C@@H]3O2)nc(C2=N[C@@H]3c4ccccc4C[C@@H]3O2)c1 | 103% | 89.4% | 97% | 94.6% | 101% | 102% | 92.4% | 102% | 102% | 106% | 101% |  | 106% | 98.3% | 117% | 104% | 109% | 98.2% | 98.7% | 99.6%
